# Shown is part of a subset that was picked to be rich in hits.
# ERK EGF block = inhibitors of EGF-stimulated ERK signaling pathway; HEK293-V1b, EGF-stimulated phospho-ERK AlphaScreen; Potency, µM (highest dose often 11.5 µM), inactives show at the top dose activity change, negative = inhibition, most hits filed as inhibitors; 130,000 tested, 0.41% active; AID 1454; active = well fitted inhibition curve with a large enough effect;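 note: plate controls were stimulated vehicle wells for no effect and unstimulated vehicle basal for full effect; nearly all actives have a fitted effect of over 55% in size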
#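 Readout: AlphaScreen signal for phosphorylated ERK in lysed HEK293 cells stably expressing V1b. Stimulus 25 nM EGF, 5 min, following 30 min compound exposure. Data scaled to DMSO basal and full EGF activation.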
# * marks the source's active call; other numbers are inactive results; ! = a repeat was not active; [ ] = another dose, or the depositor's remark. Potency is the fitted concentration of half-maximal effect.
SMILES,ERK EGF block
O=C(c1csnn1)N1CCC2(CCCN(C(c3ccccc3)c3ccccc3)C2)CC1,-12%
Nc1nc2ncc(=O)[nH]c2c(=O)[nH]1,9%
COC1=C(Nc2ccccc2OC)C(=O)c2ccccc2C1=O,14µM*
O=[N+]([O-])c1ccc(N/N=C2\CC3CC=CC23)c([N+](=O)[O-])c1 (stereo not given),14µM*
Cc1ccc2cc(CCNC(=O)c3cc4ccccc4o3)c(=O)[nH]c2c1C,32µM*
CC1CCCN(C2=C(NS(=O)(=O)c3ccc(Cl)cc3)C(=O)c3ccccc3C2=O)C1 (stereo not given),10µM*
Cc1cccc(-c2cc3nc(C)cc(C)n3n2)c1,-13%
CC(=O)Oc1cc(OC(C)=O)c2c(c1)OC(c1ccc(OC(C)=O)c(OC(C)=O)c1)C(OC(C)=O)C2 (stereo not given),33%
CN1CCN(c2ncc3nc(-c4ccccc4)c(=O)n(CCC#N)c3n2)CC1,9%
Cn1c(N)c(C(=O)COC(=O)c2ccc(Cl)c(S(=O)(=O)N3CCCC3)c2)c(=O)n(C)c1=O,-2%[57.5 µM]
O=C1ON=C(c2ccccc2)/C1=C/c1ccco1,3%
C=CCOc1ccc(/C=C2\SC(=S)N(C(C(=O)O)c3ccccc3)C2=O)cc1 (stereo not given),0%[57.5 µM]
Fc1ccc(CSc2ncnc3c2oc2ccccc23)cc1,7%
CC1=C(C(=O)O)N2C(=O)C(NC(=O)C(N)c3ccccc3)C2SC1 (stereo not given),22%
N#CCCn1c(=O)c(-c2ccccc2)nc2cnc(OCc3ccccc3)nc21,11%
COc1ccc(NC(=O)CNC(=O)c2ccc([N+](=O)[O-])cc2)cc1,5%
COc1ccc2c(c1)CCC1C2CC[C@@]2(C)C1CC[C@@H]2NCCCCCCN1C(=O)C=CC1=O (stereo not given in full),12%
Cc1cc(=O)n2[nH]c(N)c(N=Nc3ccccc3)c2n1,6%
C[C@@H]1CC[C@@]2(OC1)OC1CC3C4CC=C5CC(O)CCC5(C)C4CCC3(C)C1[C@@H]2C (stereo not given in full),8%
CCOC(=O)NC[C@H](Cc1ccc(OCCc2nc(-c3ccccc3)oc2C)cc1)N/C(C)=C\C(=O)c1ccc(C(F)(F)F)cc1,8%
COc1ccc(-c2csc(NC3=NCCCCC3)n2)cc1,10%
CCCn1c(C)cc(C(=O)CSc2nc3ccccc3c(=O)n2Cc2ccco2)c1C,10%
O=C(N/N=C/c1ccccc1C(=O)O)c1ccc(COc2cccc3cccnc23)cc1,0%
CCc1ccccc1NC(=S)N1CCC(NC(=O)c2ccc(OC)cc2)CC1,-12%
CC1(C(=O)NCc2ccc(Cl)c(Cl)c2)Oc2cccnc2NC1=O (stereo not given),0%
SMILES,ERK EGF block
COc1ccc(NC(=O)N2CC[C@@]3(CCCN(C(C)=O)C3)C2)cc1,-8%
Cc1cccc(N=C2NC(=O)/C(=C/c3cccs3)S2)c1,25µM*
CCN1/C(=C2\OC(=S)N(C)C2=O)C=Cc2ccccc21,-2%
CCN1C(=O)/C(=C2/C=Cc3cc(C)ccc3N2CC)N(C)C1=S,14µM*
CC(C)OC(=O)[C@@H]1CC[C@H](C)[C@@H](CCCC=O)O1,-15%
Cc1noc(C)c1C(=O)N1CCC2(CC1)CN(c1ccccc1)C2,8%
COC1C=CC23c4cc5c(cc4CN(CC2O)C3C1)OCO5 (stereo not given),11%
O=[N+]([O-])c1ccc(Nc2ccccn2)c([N+](=O)[O-])c1,-9%
CC(C)Oc1ccc2c(=O)c(-c3ccccc3)coc2c1,18µM*
COc1ccc(N2C(=O)CN(Cc3cc(OC)c(OC)c(OC)c3)C2=S)cc1,-5%
O=C(OC(c1ccccc1)c1nccc2ccccc12)c1cc([N+](=O)[O-])cc([N+](=O)[O-])c1 (stereo not given),16µM*
CS(=O)(=O)N1CCC2(CC1)CN(c1ccccc1)C2,-10%
COc1ccccc1NS(=O)(=O)c1cccc(NC(=O)Nc2ccc(Cl)cc2)c1,28µM*
Cc1ccccc1Nc1oc(-c2ccccc2)nc1-c1ccccc1,1%
O=C(O)c1ccc(N/N=C/c2ccc3c(c2)OCO3)cc1,3%
CN1CCCC2(CCN(C(=O)c3cccc(F)c3)CC2)C1,-24%
O=C(/C=C/c1ccc2c(c1)OCO2)NCCCN1CCOCC1,-14%
CCOc1cccc(NC(=O)C2CC(=O)N(c3ccc(F)cc3)C2)c1 (stereo not given),6%
C=CCN(C(=O)C1=NN(C2CCS(=O)(=O)C2)C(=O)CC1)c1nc(-c2ccc([N+](=O)[O-])cc2)cs1 (stereo not given),-5%
O=C(COc1ccccc1[N+](=O)[O-])Nc1ccc(CN2CCOCC2)cc1,3%
Cc1ccc2c(CN3CCOCC3)cc(=O)oc2c1,-1%[57.5 µM]
Cc1cc2ccc(=O)oc2cc1OC[C@@H](O)C(C)(C)O,2%
CCC(C)NC(=O)C1CCCN1S(=O)(=O)c1ccc(Cl)cc1 (stereo not given),-25%
CSc1nc(N)c2ncn([C@@H]3O[C@H](COP(=O)(O)OP(=O)(O)OP(=O)(O)O)[C@H](O)[C@H]3O)c2n1,-1%
C[C@@H]1OC(OC2CC[C@@]3(C)C(CC[C@@]4(C)C3CC=C3C5CC(C)(C)CC[C@]5(C(=O)OC5OCC(O)[C@@H](O)[C@@H]5OC5O[C@@H](C)[C@H](O[C@H]6OC(CO)C(O)C(O)C6O)C(O)C5O)C(O)C[C@@]34C)C2(C)C)C(O)C(O)[C@H]1OC1OCC(O)C(O)[C@H]1O (stereo not given in full),14µM*
SMILES,ERK EGF block
COC(=O)[C@@H]1C[C@@]2(O)[C@H](O)[C@H](O)[C@H](O)C[C@H]2N1Cc1c(F)cccc1Cl,0%
CNC(=O)Oc1ccc2c(c1)[C@@]1(C)CCN(C)C1N2C (stereo not given in full),19%
Cc1ccc2c(c1)C(=O)c1c(C(=O)O)cccc1-2,3%
CN(C)/C=C1\C(=O)ON=C1c1ccccc1,3%
Clc1ccccc1C(c1ccccc1)(c1ccccc1)n1ccnc1,22µM*!
Cc1ccnc(NC(c2ccsc2)c2ccc3ccc(C)nc3c2O)c1 (stereo not given),32µM*
NC(=S)N=Nc1c(O)n(Cc2ccccc2)c2ccccc12,2%
CO[C@@H](CCO)C[C@H]1O[C@H](C(=O)OC(C)C)CC[C@@H]1C,-1%
COc1ccc(/C=C\C(=O)Nc2ccccc2C(=O)O)cc1OC,-19%
CCC1=C2CC[C@H]3C(=O)NC(=O)[C@H]3[C@H]2[C@@]2(C)C(=NCCOC)OC(=O)N2C1=O,4%
Cc1cccc(CNc2nc(-c3cccnc3)nc3ccccc23)c1,32µM*
CCCCN1CCC[C@@H]1CNC(=O)c1cc(C#N)c2ccccc2c1OC,4%
CC1(C)CC[C@]2(C(=O)O)CC[C@]3(C)C(=CC[C@@H]4[C@@]5(C)CC[C@H](O)C(C)(C)[C@@H]5CC[C@]43C)[C@@H]2C1,7%[57.5 µM]
Nc1ncnc(N2CCc3ccccc32)c1[N+](=O)[O-],-2%
O[C@H](CN1CCN(c2cccc(Cl)c2)CC1)C(c1ccccc1)c1ccccc1,-3%
O=C(O)c1cccc(NC2=C(N3CCOCC3)C(=O)c3ccccc3C2=O)c1,6%[57.5 µM]
CCN(CC)S(=O)(=O)c1cccc(C(=O)c2c(C)cc3ccccn23)c1,3%
NC(=O)CC[C@@H]1NC(=O)[C@H](Cc2ccccc2)NC(=O)[C@H](Cc2ccc(O)cc2)NC(=O)[C@@H](N)CSSC[C@@H](C(=O)N2CCC[C@H]2C(=O)N[C@@H](CCCN=C(N)N)C(=O)NCC(N)=O)NC(=O)[C@H](CC(N)=O)NC1=O,1%
CCCCCn1c(=N)n(CC(O)COc2ccccc2OC)c2ccccc21 (stereo not given),0%
O=C(/C=C/c1cccc([N+](=O)[O-])c1)Nc1ccccc1N1CCOCC1,-4%
NS(=O)(=O)c1ccc(N/N=C/c2ccc3c(c2)OCO3)c([N+](=O)[O-])c1,-2%
